The values below come from PubChem BioAssay (NCI).

The structures appear in SMILES notation. Compounds without any hit were thinned out: in the full panel of roughly 83,000, 20% have a hit.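 Note: values are percent growth. 100 is the growth of untreated cells, values between 100 and 0 indicate rising inhibition; between -100 and 0 indicates cell death.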 Values without a mark were called inactive. Calls of active or inactive are those of the source. How the source made its calls: active means growth percent below 10; inactive means the rest.

Test in all cases: NCI-60 one-dose screen, 48 h (100 = growth as untreated, 0 = no growth, -100 = all killed)
Holding throughout (settings): 10 µM unless noted

Test [1] deals with T-47D breast.
The subject of test [2] is BT-549 breast.
Test [3] has as its system MDA-MB-435 melanoma.
Test [4] relates to SW-620 colon.
Test [5] deals with HCT-116 colon.
Test [6] relates to HCC-2998 colon.
The test system of test [7] is KM12 colon.
Test [8] relates to MCF7 breast.

In the case of `O=[N+]([O-])c1cccc(/C=C/c2ccc3ccccc3n2)c1`, the growth in test [1] is 79.5%; in test [2], 73.7%; in test [3] it was 79.8%; in test [4], 85.5%; in test [5], 82.4%; in test [6], 81%. Besides, the growth in test [7] is 82.7%.
For `CCN(CC)CCCC(C)Nc1ccnc2cc(Cl)c(SCc3ccccc3)cc12` (centres undefined), the growth in test [1] is -58.3% (active); in test [2], -81% (active); in test [3] it was -71.2% (active); in test [4], -85.3% (active); in test [5], -67.8% (active); in test [6], -84.1% (active). In addition, the growth in test [7] was -32.4% (active).
With `C#C[C@]1(O)CC[C@H]2[C@@H]3CC=C4c5nc(Nc6ncccn6)sc5CC[C@]4(C)[C@H]3CC[C@@]21C`, the growth is 40% in test [1]; 19.5% in test [2]; 50.5% in test [3]; 60.4% in test [4]; 22.3% in test [5]; 88.3% in test [6]. In test [7], the growth is 48.5%.
For `Cn1cc(-c2noc(C(=O)c3cn(C)c4ncc(Br)cc34)n2)c2ccccc21`, the growth was 99.7% in test [1]; 98% in test [2]; 99.9% in test [3]; 96.5% in test [4]; 99.6% in test [5]; 108% in test [6]. The growth in test [7] was 96.7%.
As to `O=C(O)CC1CCCCC1c1ccccc1` (centres undefined), the growth is 104% in test [1]; 96% in test [2]; 115% in test [3]; 111% in test [4]; 98.4% in test [5]; 106% in test [6]. Besides, in test [7], the growth is 110%.
`CC(C)C1=NOC(=O)C1=Cc1cn(-c2ccccc2)nc1-c1ccc(Br)cc1`: the growth in test [1] is 74.8%; in test [2], 119%; in test [3], 71.3%; in test [4], 57.7%; in test [5], 64.2%; in test [6] it was 76.2%. For the same molecule, the growth in test [7] is 85.4%.
Take `CC(C)c1ccc(/C=N/N=C(N)N)cc1`: the growth was 91% in test [1]; 86.3% in test [2]; -28.7% (active) in test [3]; 36.2% in test [4]; 84.3% in test [5]; 50.9% in test [6]. Moreover, the growth in test [7] was 27.7%.
`O=C(N/N=C1\c2ccccc2-c2cccc(C(=O)O)c21)c1ccc(O)cc1`: the growth is 104% in test [1]; 83.7% in test [2]; 99.1% in test [3]; 84.3% in test [4]; 99.4% in test [5]; 98.9% in test [6]. For the same molecule, the growth in test [7] is 105%.
Take `O=C(Nc1ccc(Oc2ccc(F)cc2)c(Cl)c1)c1cccnn1`: the growth in test [1] was 37.6%; in test [2] it was 103%; in test [3] it was 67.2%; in test [4], 94.1%; in test [8], 65.3%; in test [5], 96.8%. The growth in test [7] was 79.2%.
In the case of `O=C(Nc1ccc(Oc2ccc(F)cc2)c(Cl)c1)c1cnccn1`, the growth in test [1] is 42.9%; in test [2] it was 100%; in test [3] it was -2.8% (active); in test [4] it was 37%; in test [5] it was 58.7%; in test [6] it was 76.3%. Also, the growth in test [7] was 27.5%.
Turning to `CC1(C)CC[C@]2(C(N)=O)CC[C@]3(C)C(=CC[C@@H]4[C@@]5(C)C/C(=C/c6cccnc6)C(=O)C(C)(C)[C@@H]5CC[C@]43C)[C@@H]2C1`, the growth in test [1] was 2.41% [100 µM] (active); in test [2], -47.9% [100 µM] (active); in test [3], -34.6% [100 µM] (active); in test [4], -32.4% [100 µM] (active); in test [5] it was -48.2% [100 µM] (active); in test [6], -73.4% [100 µM] (active). The growth in test [7] was -37.2% [100 µM] (active).
Consider `CC(C)OC(=O)Nc1cc(F)ccc1F`, for which the growth in test [1] was 94.8%; in test [2] it was 111%; in test [3], 99.4%; in test [4], 99.8%; in test [5], 105%; in test [6] it was 98.3%. In addition, the growth in test [7] is 103%.
As for `CCCCCCCCCCCCCC[n+]1cccc(C(N)=O)c1`, the growth was 49.8% in test [1]; -49.9% (active) in test [2]; -36.5% (active) in test [3]; 0.686% (active) in test [4]; 20.8% in test [5]; -51.8% (active) in test [6]. The growth in test [7] is -87.1% (active).
Take `CCn1cc(-c2ccnc(NCCNS(=O)(=O)c3cccc4ccccc34)c2)c(-c2cccc(O)c2)n1`: the growth is 85.9% in test [1]; 109% in test [2]; 96.1% in test [3]; 118% in test [4]; 87.3% in test [5]; 122% in test [6]. Further, the growth in test [7] was 99.1%.
With `CC(C)C1=NOC(=O)C1=Cc1cn(-c2ccccc2)nc1-c1cccc([N+](=O)[O-])c1`, the growth in test [1] was 84.5%; in test [2] it was 109%; in test [3] it was 80%; in test [4], 57.8%; in test [5], 34.7%; in test [6], 87.3%. Moreover, the growth in test [7] is 87%.
As for `CCOC(=O)c1nn(C2CCCCO2)c2ccc(NC(=O)CSc3nc4ccccc4c(=O)[nH]3)cc12` (centres undefined), the growth in test [1] was 99.1%; in test [2], 89.6%; in test [3], 107%; in test [4], 105%; in test [5], 101%; in test [6] it was 115%. Besides, the growth in test [7] is 102%.
With `COc1ccc(N(c2nc(-c3ccc([N+](=O)[O-])cc3)cs2)C(C)C)cc1`, the growth in test [1] was 53.4%; in test [2] it was 97%; in test [3], 89%; in test [4], 88.1%; in test [5] it was 76.3%; in test [6] it was 101%. Besides, the growth in test [7] is 75.7%.
Turning to `CC1(C)CC[C@]2(C(=O)O)CC[C@]3(C)C(=CC[C@@H]4[C@@]5(C)C/C(=C/c6cccnc6)[C@H](O)C(C)(C)[C@@H]5CC[C@]43C)[C@@H]2C1`, the growth in test [1] is 15.1% [100 µM]; in test [2] it was 0.607% [100 µM] (active); in test [3], 7.02% [100 µM] (active); in test [4] it was 13.3% [100 µM]; in test [5], -33.4% [100 µM] (active); in test [6], -37.5% [100 µM] (active). Besides, in test [7], the growth was -38.1% [100 µM] (active).
Consider `Clc1ccc(/C=N/Nc2nc3ccccc3s2)c(Cl)c1`, for which the growth in test [1] is 74.4%; in test [2], 115%; in test [3], 91.9%; in test [4], 79.3%; in test [5], 80.6%; in test [6] it was 101%. Moreover, the growth in test [7] is 94%.
Turning to `c1ccc2c(c1)CN(CCCN1CCOCC1)C2`, the growth is 101% in test [1]; 121% in test [2]; 98.2% in test [3]; 107% in test [4]; 97.9% in test [5]; 98.6% in test [6]. Besides, in test [7], the growth is 102%.
With `CCOc1ccccc1/C=N\Nc1ccc(S(=O)(=O)c2ccc(N/N=C/c3ccccc3OCC)cc2)cc1`, the growth is 75.6% in test [1]; 83.4% in test [2]; 99.3% in test [3]; 97.9% in test [4]; 87.5% in test [5]; 107% in test [6]. In addition, the growth in test [7] was 91.5%.
As for `O=c1[nH]c(CN2CCN(c3cccc(Cl)c3)CC2)nc2cc(Cl)ccc12`, the growth in test [1] was 75.9%; in test [2], 110%; in test [3], 103%; in test [4] it was 99.2%; in test [5], 92.4%; in test [6], 96.2%. The growth in test [7] was 99%.
As for `O=c1cc(-c2ccccc2)oc2cc(OCc3cn(Cc4ccc(F)cc4)nn3)cc(O)c12`, the growth in test [1] was 44.2% [100 µM]; in test [2], 16.3% [100 µM]; in test [3], 98.2% [100 µM]; in test [4] it was 102% [100 µM]; in test [8], 65.7% [100 µM]; in test [5] it was 48.5% [100 µM]. Moreover, in test [7], the growth is 99.4% [100 µM].
For `CCOC(CNC(=O)c1cccc([N+](=O)[O-])c1)OCC`, the growth in test [1] was 92.1%; in test [2], 60.5%; in test [3], 103%; in test [4], 102%; in test [8], 87.2%; in test [7], 112%.
With `C[n+]1c(-c2ccccc2)c2cc(N)ccc2c2ccccc21`, the growth in test [1] was 11.9%; in test [2] it was 0.585% (active); in test [3], 31.5%; in test [8], 13%; in test [5], 30.4%; in test [6] it was 40.5%. The growth in test [7] was 19.1%.
Consider `C#C[C@]1(O)CC[C@H]2[C@@H]3CC=C4c5nc(Nc6ccccn6)sc5CC[C@]4(C)[C@H]3CC[C@@]21C`, for which the growth in test [1] was 10.1%; in test [2], -27.6% (active); in test [3] it was -32% (active); in test [8], 7.94% (active); in test [5], 4.49% (active); in test [6], 34.5%. Besides, the growth in test [7] was -32.3% (active).
In the case of `CC(C)C1=NOC(=O)C1=Cc1cn(-c2ccccc2)nc1-c1ccc(Cl)cc1`, the growth is 74.6% in test [1]; 117% in test [2]; 76.4% in test [3]; 61.4% in test [4]; 50.4% in test [5]; 91.7% in test [7].
As for `Clc1ccccc1/C=N\Nc1ccccn1`, the growth was 62.1% in test [1]; 114% in test [2]; 102% in test [4]; 28.4% in test [8]; 107% in test [5]; 111% in test [6]. Besides, the growth in test [7] is 87.2%.
`COc1ccc2nc3c(cc2c1)C(=O)CC(c1ccccc1)C3` (centres undefined): the growth in test [1] is 75%; in test [2], 51.7%; in test [3], -67.7% (active); in test [8], 56.2%; in test [5], 11.1%; in test [6] it was 91.3%. Further, the growth in test [7] was 10.8%.
Take `Cc1cccc(C[C@H](NC(=O)Nc2ccc(Cl)cc2F)C(=O)N[C@@H]2C(=O)N3C[C@H](OC(=O)CCN(C)C)C[C@H]3C(=O)N3CCCC[C@H]3C(=O)N[C@@H](C)C(=O)N3C[C@H](C)C[C@H]3C(=O)O[C@H]2C)c1`: the growth in test [1] is 13.8%; in test [2], 4.55% (active); in test [3] it was 14.6%; in test [8], 13.4%; in test [5] it was -29% (active); in test [6], 19%. In addition, in test [7], the growth is 23%.
As for `COc1cc2c(c(Br)c1N)-c1cc(Br)c(N)cc1C2=O`, the growth was 18.4% in test [1]; 77.9% in test [2]; 75.3% in test [4]; 3.68% (active) in test [8]; 62.9% in test [5]; 52.1% in test [6]. Also, the growth in test [7] is 66.6%.
In the case of `CCOC(=O)c1c[nH]n2c(=S)ncnc12`, the growth was 98.7% in test [1]; 108% in test [2]; 112% in test [4]; 96.3% in test [8]; 101% in test [5]; 112% in test [6]. Further, the growth in test [7] was 99.9%.
As for `c1cc2ccc3cc2cc1CNCCN1CCNCc2ccc4ccc(cc4c2)CNCCN(CCNC3)CCNCc2ccc3ccc(cc3c2)CNCC1`, the growth is -6.97% (active) in test [1]; 97.3% in test [2]; -5.25% (active) in test [3]; -5.39% (active) in test [8]; 5.35% (active) in test [5]; 19.2% in test [6]. Besides, the growth in test [7] was -15.5% (active).
